Source: PubChem (National Center for Advancing Translational Sciences (NCATS))
The list is not random: actives were taken first. Their share in the collection is about 7.6%.
KB-3-1 tox: KB-3-1 parental cell cytotoxicity. KB-3-1 viability, CellTiter-Glo ATP luminescence, 72 h. Potency, µM (doses to about 46.1 µM), usual class: cytotoxic. 1.4% of 400,000 active. AID 1347075; also: potency is read from the fitted curve at half-maximal effect; % is scaled to controls: 0 for no effect and ±100 for the full control effect; nearly all actives have a fitted effect of over 60% in size
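Parental KB-3-1 adenocarcinoma cells in phenol-red-free DMEM with 10% FBS were pin-treated with compounds at several concentrations, incubated 72 h at 37 °C, and viability read by CellTiter-Glo luminescence; concentration-effect curves were fitted after normalization.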
SW480 rereplic: DNA re-replication induction in SW480 cells | SW480 DNA re-replication, Hoechst DNA content imaging, 48 h | Potency, µM (top dose mostly 46.1 µM), for inactives: at the top dose re-replication activation, actives largely listed as activators | 1.8% of 340,000 active; also: potency is read from the fitted curve at half-maximal effect; % of control where 0% means no effect; nearly all actives have a fitted effect of over 55% in size
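250 cells/well; 23 nL cpd via pin tool; 48 hr, 37 C, 5% CO2; Hoechst 40 min; imager read of total nuclear intensity, ex 405/em 500-530 nm.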
KCNH2 3.1 inh: blocks the human KCNH2 3.1 channel isoform; activity change, % (tested at about 1.8 µM); AID 720553; U2OS KCNH2 3.1, thallium flux FluxOr; stronger effect = lower value; 0.95% of 340,000 active;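 active = maximum activity change below -70%; inconclusive = maximum activity change from -70% to -50%; inactive = maximum activity change above -50%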;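 also: thallium influx rate constant from kinetic fluorescence after stimulation buffer; % is scaled to controls: 0 for no effect and ±100 for the full control effect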
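Channel expression came from 3.1 mutant virus (1.77 x 10^8 /mL) applied to suspended U2OS cells for 4 h. Flux was tracked with FluxOr dye plus Red40 quencher, and kinetic rate constants normalized to controls.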
KCNH2 WT inh: inhibitors of human wildtype KCNH2 potassium channel; Q12809; U2OS, BacMam KCNH2, thallium flux FluxOr; stronger effect = lower value; activity change, % at 1.84 µM; 0.37% of 340,000 active; AID 720551;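 active = maximum activity change below -70%; inconclusive = maximum activity change between -70% and -50%; inactive = maximum activity change above -50%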; also: % is scaled to controls: 0 for no effect and ±100 for the full control effect
Target sequence (Q12809 whole entry, looked up): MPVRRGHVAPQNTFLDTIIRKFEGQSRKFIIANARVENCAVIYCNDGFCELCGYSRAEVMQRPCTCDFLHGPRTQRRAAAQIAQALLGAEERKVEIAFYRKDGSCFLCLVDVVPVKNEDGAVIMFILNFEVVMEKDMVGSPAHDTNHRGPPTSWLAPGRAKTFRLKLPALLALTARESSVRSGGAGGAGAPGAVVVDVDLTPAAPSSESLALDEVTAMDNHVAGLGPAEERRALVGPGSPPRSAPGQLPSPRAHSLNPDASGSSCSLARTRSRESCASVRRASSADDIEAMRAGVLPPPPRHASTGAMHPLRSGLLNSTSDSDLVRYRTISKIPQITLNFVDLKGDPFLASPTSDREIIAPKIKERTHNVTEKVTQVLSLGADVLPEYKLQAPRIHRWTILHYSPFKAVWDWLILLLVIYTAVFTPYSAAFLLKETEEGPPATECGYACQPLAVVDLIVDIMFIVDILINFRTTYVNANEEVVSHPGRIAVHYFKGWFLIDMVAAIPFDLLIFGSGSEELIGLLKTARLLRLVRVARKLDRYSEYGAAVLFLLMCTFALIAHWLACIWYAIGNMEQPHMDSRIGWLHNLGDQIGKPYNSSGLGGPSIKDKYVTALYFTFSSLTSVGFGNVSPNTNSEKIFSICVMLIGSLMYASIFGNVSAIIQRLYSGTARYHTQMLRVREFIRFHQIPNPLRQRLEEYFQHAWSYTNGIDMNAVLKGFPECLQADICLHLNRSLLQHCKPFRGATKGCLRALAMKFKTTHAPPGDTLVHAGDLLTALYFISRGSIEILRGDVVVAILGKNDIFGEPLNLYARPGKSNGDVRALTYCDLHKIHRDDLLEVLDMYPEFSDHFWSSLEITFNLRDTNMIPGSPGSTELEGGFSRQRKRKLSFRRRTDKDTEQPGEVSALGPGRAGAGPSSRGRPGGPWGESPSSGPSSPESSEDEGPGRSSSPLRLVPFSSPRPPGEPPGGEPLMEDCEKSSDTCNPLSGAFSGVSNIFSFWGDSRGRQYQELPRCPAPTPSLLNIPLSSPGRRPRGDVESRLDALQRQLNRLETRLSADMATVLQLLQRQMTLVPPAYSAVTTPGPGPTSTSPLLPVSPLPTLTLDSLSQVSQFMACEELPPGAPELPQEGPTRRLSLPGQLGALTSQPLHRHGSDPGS
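U2OS cells transduced with wild-type KCNH2 virus are loaded with FluxOr dye for 45 min, and thallium flux is measured in kinetic reads before and after stimulation buffer. Rate constants are normalized to DMSO controls.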
KB-V1 cytotox: kills drug-selected multidrug resistant KB-V1 cells; Potency, µM (highest dose often 46.1 µM), usual class: cytotoxic; KB-V1 MDR cells viability, CellTiter-Glo, 72 h; 3.4% of 400,000 active; also: potency is read from the fitted curve at half-maximal effect; % is scaled to controls: 0 for no effect and ±100 for the full control effect; nearly all actives have a fitted effect of over 60% in size
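In this primary screen, KB-V1 cells overexpressing P-gp are incubated with library compounds (lowest to highest concentration) for 72 h at 37 degrees C before a luminescent ATP viability read.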
MCF10A rerep: inducers of DNA re-replication in MCF 10A breast cells | MCF 10A DNA re-replication, Hoechst nuclear intensity, 48 h | Potency, µM (highest dose often 46.1 µM), for inactives: at the highest dose activity, positive = re-replication, hits mostly activators | 2.9% of 350,000 active; also: potency is read from the fitted curve at half-maximal effect; % of control where 0% means no effect; nearly all actives have a fitted effect of over 50% in size
Numbers without * were called inactive; i = inactive; ? = inconclusive; . = no result shown; [ ] = dose if it differs, or a comment. Unless noted, calls follow the shape of the dose curve; as a rule, active = well fitted curve in the direction sought with a large enough effect; inconclusive = small, poorly fitted or top-dose-only effect, or another doubt; inactive = no such curve, though single readings can be large; an effect the other way counts as inactive or inconclusive.

SMILES | KB-3-1 tox | SW480 rereplic | KCNH2 3.1 inh | KCNH2 WT inh | KB-V1 cytotox | MCF10A rerep
COc1ccc(C(CNC(=O)CSc2ccccc2C)N(C)C)cc1 (configuration not stated) | i | -7.2% | 0.0 | 3.3 | i | -9.2%
COc1ccc2c(-c3cc4ccc(OCc5ccc(F)cc5)cc4oc3=O)cc(=O)oc2c1 | 7.31µM* | -7.4% | 4.1 | 0.1 | 8.2µM* | 1.84µM*
O=C(c1cc2cc(F)ccc2[nH]1)N1CCN(c2cccc(Cl)c2)CC1 | i | -21.4% | -36.1 | 0.5 | i | ?
O=C(Nc1cccc(Cl)c1)Nc1sccc1-c1nc2ccccc2s1 | i | 18.4µM* | 18.0 | 22.1 | ? | 16.4µM*
COc1ccc(/C=C2\Sc3ccc(C(=O)NCC4CCCO4)cc3N(C)C2=O)cc1 (configuration not stated) | i | 23.1µM* | 11.2 | -2.0 | i | 23.1µM*
NC(=O)CNC(=O)C1CCN(S(=O)(=O)c2ccc(-n3cnnn3)cc2)CC1 | i | -5.3% | 18.5 | -7.8 | i | -0.4%
Cn1c(SCc2cccc(Br)c2)nnc1-c1ccncc1 | i | -6.0% | 16.5 | 0.7 | i | -3.5%
CCn1c(SCC(=O)Nc2nc(-c3ccccc3)cs2)nnc1-c1ccccc1 | i | -16.4% | -37.9 | -9.6 | 18.4µM* | 2.8%
Cc1ccsc1C(=O)N1CCN(c2ccccn2)CC1 | i | 1.7% | 16.8 | 2.3 | i | -0.6%
Cc1onc(C(N)=O)c1C(=O)Nc1ncc(C(F)(F)F)cc1Cl | i | -12.0% | -7.6 | -2.9 | i | -18.7%
CC/C(=N\NC(=O)c1ccoc1C)c1ccc(C)o1 | i | -3.5% | 1.3 | 6.5 | i | -1.7%
O=c1c(-c2nn[nH]n2)coc2ccc(Cl)cc12 | i | -4.9% | -37.5 | -16.8 | i | -0.2%
Clc1ccccc1OCCN1CCC(Cc2ccccc2)CC1 | i | 3.1% | -23.6 | 16.5 | i | ?
CCOc1ccc(-c2n[nH]c(C)c2-c2ccccc2OC)c(O)c1 | ? | ? | 13.8 | -1.1 | i | 12.6µM*
CCc1ccc(CN(C)C(=O)c2cc(COc3ccc(-n4cncn4)cc3)on2)cc1 | i | -43.4% | 1.0 | -3.1 | i | 17.1%
CCN(C[C@H]1N[C@@](C)(C(=O)OC)[C@H]2C(=O)N(Cc3ccccc3)C(=O)[C@@H]12)C(=O)Nc1ccc(C)cc1 | i | 2.7% | -9.7 | 9.2 | i | 18.8%
Cc1ccc(-n2sc3ccccc3c2=O)cc1S(=O)(=O)N1CCCCC1 | ? | ? | -7.5 | -2.5 | ? | 16.4µM*
COc1ccc(Nc2nc3ccccc3nc2-n2nc(C)cc2C)cc1 | i | ? | 10.0 | 1.0 | i | 16.4µM*
CCc1cc(=O)[nH]c(SCCc2ccccc2)n1 | 13µM* | 3.3% | 13.2 | -6.7 | 8.2µM* | ?
CCOC(=O)Cn1nc(C)cc1NC(=O)c1cc(OC)c(OC)c(OC)c1 | i | -2.0% | -8.3 | 0.8 | i | 23.1µM*
CS(=O)(=O)N(Cc1ccc(Cl)cc1)c1ccc(C(=O)N2CCN(c3ccccc3)CC2)cc1 | ? | 0.2% | -3.3 | -6.9 | ? | 16.5%
O=C(Oc1cccc2cccnc12)c1cccc([N+](=O)[O-])c1 | i | ? | -11.6 | 2.1 | ? | ?
CCN(CC)CCCn1c2c(c(SCC(=O)N3CCc4ccccc43)nc1=O)CCC2 | i | 1.6% | 4.4 | 50.0 | i | 2.1%
O=C(CSc1nnc(COc2ccccc2)o1)Nc1ccc(F)cc1 | i | 1.5% | 1.0 | 13.2 | i | -1.6%
CCOC(=O)c1cnc(-n2nc(C)cc2C)nc1NC1CCCCC1 | ? | ? | -11.7 | -104.6* | 8.2µM* | 20.6µM*
SMILES | KB-3-1 tox | SW480 rereplic | KCNH2 3.1 inh | KCNH2 WT inh | KB-V1 cytotox | MCF10A rerep
Nc1ncnc2c1ncn2[C@@H]1O[C@H](CNC(=O)OC[C@@H](N)Cc2ccccc2)[C@@H](O)[C@H]1O | i | . | . | . | i | .
Cc1ccc(CNC(=O)C2CCCN2C(=O)Nc2ccccc2)cc1 (configuration not stated) | i | -1.3% | -8.6 | -2.5 | i | 0.651µM*
Cc1ccc(S(=O)(=O)N2CCC(C(=O)N3CCC[C@H]3C(=O)NCc3ccccc3)CC2)cc1 | i | -16.6% | 8.8 | 4.4 | ? | 2.1%
CSCCC(NS(=O)(=O)c1ccc2c(c1)oc(=O)n2C)C(=O)Nc1ccc(F)c(Cl)c1 (configuration not stated) | i | . | . | . | i | .
O=[N+]([O-])c1ccc(N2CCc3ccccc3C2)nc1 | i | -5.2% | -10.9 | -3.7 | ? | 0.3%
COc1ccc(CNC(=O)c2cccc(C)c2[N+](=O)[O-])cc1 | i | -49.4% | 8.2 | 0.3 | 23.1µM* | -42.0%
c1ccc(N2CCN(Cc3ccnc4ccccc34)CC2)cc1 | 16.4µM* | 4.6% | 4.6 | 11.5 | i | 4.8%
CS(=O)(=O)N(CC(=O)NC1CCCC1)Cc1ccc(Cl)cc1 | i | -4.5% | 8.6 | 4.9 | 14.6µM* | 1.6%
COc1cc(-c2nc3cc(C)ccn3c2NC2CCCCC2)ccc1-c1ccc(C(C)=O)cc1 | i | ? | -5.8 | 1.7 | i | ?
Oc1ccc(C[C@H]2CNC(=S)N2CC2CCCN2C[C@H](Cc2ccc(O)cc2)N2C[C@H](Cc3ccccc3)N(CCc3ccccc3)C2=S)cc1 (some centres not stated) | 23.1µM* | ? | -26.1 | -25.4 | i | 19.2%
COc1ccc(CNCCC(c2ccc(OC(C)C)cc2)C(C)C)cc1OC (configuration not stated) | ? | ? | -35.6 | 33.1 | 5.17µM* | ?
N#C/C(=C\c1cc(Br)c(O)c(Br)c1)c1nc2ccccc2c(=O)[nH]1 | i | . | . | . | i | .
CC1CCc2c(sc(NC(=O)CSc3nnc(-c4ccccc4)o3)c2C#N)C1 (configuration not stated) | i | -82.3% | -2.6 | 16.0 | ? | 14.8%
Cc1ccc(C)c(S(=O)(=O)N2CCN(C(=O)C3CCN(c4ncnc5sc(C)c(C)c45)CC3)CC2)c1 | 23.1µM* | 20.6µM* | -12.9 | -2.3 | ? | 20.6µM*
Cc1cccc(/C=N/NC(=O)c2ccc(NC(=O)c3ccc(F)cc3)cc2)n1 | i | -29.6% | -17.8 | -8.3 | i | 20.6µM*
CN(Cc1ccccc1)C(=O)c1[nH]cnc1C(=O)Nc1ccc(Br)cc1F | 16.4µM* | . | -7.9 | -15.7 | ? | .
O=C(Cn1cnc2ccccc2c1=O)N1CCN(Cc2ccc3c(c2)OCO3)CC1 | i | -6.5% | 6.3 | 3.9 | ? | -0.3%
O=C(CO/N=C/c1ccccc1O)N1CCc2ccccc21 | i | 0.6% | -13.5 | -1.7 | 13µM* | 6.3%
Cc1c(/C=C/C(=O)c2cccs2)cnn1C | i | ? | 12.4 | -11.7 | i | 20.6µM*
Cc1noc(C)c1NC(=O)N(C)C[C@H]1Oc2ccc(NC(=O)C3CCCCC3)cc2C(=O)N([C@H](C)CO)C[C@@H]1C | i | 3.3% | -2.9 | -2.5 | i | 1.3%
CCOC(=O)C1C(C(=O)OCC)C(C)(C)C1N(C)C (configuration not stated) | i | . | 5.3 | -16.0 | i | .
COc1ccc(-c2cn3c(C)c(C(=O)NCCN4CCOCC4)sc3n2)cc1 | i | -6.6% | -2.1 | -2.9 | 11.6µM* | -6.1%
CCSc1nnc(NC(=O)C(NC(=O)c2ccc(Cl)cc2)C(C)C)s1 (configuration not stated) | i | -2.3% | -7.5 | -0.6 | 11.6µM* | 2.0%
